The source of these data is PubChem BioAssay (Tox21).

Each structure is given as a SMILES string. A number with no mark means an inactive call. Inconclusive results are not listed. The source made the active and inactive calls. Unless noted, the call rests on the fitted dose curve; in most records, active means well fitted curve in the direction sought with a large enough effect in the repeat runs; inconclusive means weak or mixed curves; inactive means no such curve, though single readings can be large; an effect the other way counts as inactive or inconclusive.

Assay [1] concerns the target Luciferin 4-monooxygenase (Photinus pyralis) (UniProt P08659). Nature of the assay: qHTS assay to identify small molecule inhibitors of firefly luciferase (AID 1224835). Further: nearly all actives have a fitted effect of over 25% in size. Further: potency means the concentration at half of the fitted maximal effect. Put shortly:
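Quantitative HTS format; KM concentrations of both substrates. Purified P. pyralis FLuc activity quantified from luminescence images.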
(In general: In qHTS, concentration-response curves come from the screen itself.)

Assay [2] is described as follows: qHTS assay to identify small molecule antagonists of the constitutive androstane receptor (CAR) signaling pathway - cell viability counter screen (AID 1224837). Further: nearly all actives have a fitted effect of over 45% in size. Put shortly: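 HepG2-CYP2B6-hCAR cells, 2500/well, 4 hr pre-incubation; compound titration, 15 conc.; CITCO 50 nM final; 23 hr, 37 C/5% CO2; CellTiter-Fluor, fluorescence intensity.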
The target of assay [3] is Nuclear receptor subfamily 1 group I member 3 (Homo sapiens) (UniProt Q14994). Nature of the assay: qHTS assay to identify small molecule antagonists of the constitutive androstane receptor (CAR) signaling pathway (AID 1224838).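 Further: HepG2 cells stably expressing hCAR with CYP2B6 luciferase reporter stimulated by CITCO; nearly all actives have a fitted effect of over 40% in size.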 Put shortly: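 HepG2-CYP2B6-hCAR cells; 4 h pre-incubation; cpd (15 conc) + CITCO 50 nM final; 24 h, 37 C/5% CO2; ONE-Glo, luminescence.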
For assay [4] the target is unchanged. Briefly: qHTS assay to identify small molecule agonists of the constitutive androstane receptor (CAR) signaling pathway (AID 1224839).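 Further: HepG2 cells stably carrying human CAR and a CYP2B6 luciferase reporter; nearly all actives have a fitted effect of over 15% in size.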 The gist of the method:
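Readout: firefly luciferase luminescence via ONE-Glo. System: HepG2 double-stable for hCAR and CYP2B6-2.2kb. Conditions: 15-point compound titration, PK11195 at 0.75 uM final, 24 h incubation.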

Assay [5] is described as follows: qHTS assay to identify small molecule antagonists of the estrogen related receptor signaling pathway with the pleiotropic PPARgamma coactivator (PGC) from Tox21 10K library - cell viability counter screen (AID 1224840; active means well fitted cell-killing curve with a large enough effect in the repeat runs, not every such curve was filed as active; further: nearly all actives have a fitted effect of over 40% in size). Put shortly: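 PGC/ERR cells, 2,000/well; 6 h pre-incubation 37 C/5% CO2; cpd in DMSO via pin tool; 17.5 h 37 C; CellTiter-Fluor, 30 min; fluorescence.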

Assay [6] can be described thus: qHTS assay to identify small molecule agonists of the hypoxia (HIF-1) signaling pathway - cell viability counter screen (AID 1224844; calls by dose curve; further: nearly all actives have a fitted effect of over 50% in size; further: potency means the concentration at half of the fitted maximal effect). Put shortly:
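ME-180 HRE-bla cells, 2,000/well, 0.5% dialyzed FBS; 5 hr settle, 17 hr compound at 37C/5% CO2; CCF4-AM reporter read first, then CellTiter-Glo luminescence after 30 min RT.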

A short description of assay [7]: qHTS assay to identify small molecule agonists of H2AX (AID 1224845; active means well fitted activation curve with a large enough effect in the signal ratio in the repeat runs, not every such curve was filed as active; the % refers to the signal ratio). The gist of the method: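 Wild-type CHO-K1 cells plated overnight, then exposed 3 hr at 37C to compounds at 15 concentrations (0.76% DMSO). Lysed, then HTRF anti-pH2AX(S139)-cryptate/anti-H2AX-d2 detection after 24 hr at room temperature; emissions 665 and 620 nm.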
Assay [8] can be described thus: qHTS assay to identify small molecule agonists of the hypoxia (HIF-1) signaling pathway (AID 1224846; active means well fitted activation curve with a large enough effect in the signal ratio in the repeat runs, not every such curve was filed as active; the % refers to the signal ratio). The gist of the method:
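Cell line: CellSensor HRE-bla ME-180; 2,000 cells/well; 0.5% dialyzed FBS; 5 h preincubation; DMSO compound pin transfer; 17 h, 37C, 5% CO2; CCF4-AM added; bla FRET signal scored for activation.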

The nature of assay [9]: qHTS assay to identify small molecule agonists of H2AX - cell viability counter screen (AID 1224847; calls by dose curve; further: top concentration of the series differs between compounds; nearly all actives have a fitted effect of over 30% in size). The gist of the method:
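For this counter screen, overnight-attached CHO-K1 cells received test compounds (15 concentrations, 0.76% DMSO final); 3 hr later at 37C, CellTiter-Glo reagent was added and luminescence recorded after 30 min at room temperature.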

Assay [10] is described as follows: qHTS RealTime-Glo MT Cell Viability Assay in HEK293 cells - 32 hour (AID 1224868). Further: top concentration of the series differs between compounds; nearly all actives have a fitted effect of over 50% in size. The gist of the method:
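Tox21 10K qHTS, HEK293, 600 cells/well, RealTime-Glo reagent co-dispensed with cells; 5 h preincubation, compound by pintool, 37 C, luminescence at 0–40 h.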

The nature of assay [11]: A CellTox Green Cytotoxicity Assay to monitor cytotoxicity in HEK293 cells - 0 hour (AID 1224869). Further: nearly all actives have a fitted effect of over 50% in size. Put shortly: (§1)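 Nonlytic real-time cytotoxicity: HEK293 + CellTox Green reagent plated, 5 h preincubation, pintool compound addition (23 nL in DMSO), 37 C for 40 h, fluorescence measured at successive time points.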
Assay [12] can be described thus: qHTS RealTime-Glo MT Cell Viability Assay in HepG2 cells - 40 hour (AID 1224870). Further: nearly all actives have a fitted effect of over 50% in size. Put shortly:
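HepG2 cells mixed with RealTime-Glo MT reagents (NanoLuc plus cell-permeant prosubstrate) were seeded at 600 cells/well, incubated 5 h at 37 C/5% CO2, then pinned with compounds in DMSO; nonlytic luminescence tracked viability during 40 h treatment.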

Assay [13] is described as follows: A CellTox Green Cytotoxicity Assay to monitor cytotoxicity in HEK293 cells - 40 hour (AID 1224871). Further: nearly all actives have a fitted effect of over 45% in size. The gist of the method:
as §1

Assay [14] can be described thus: qHTS assay to identify small molecule agonists of the estrogen related receptor signaling pathway with the pleiotropic PPARgamma coactivator (PGC) from Tox21 10K library (AID 1224842). Further: nearly all actives have a fitted effect of over 15% in size. The gist of the method:
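PGC/ERR reporter cells (NTP line) were seeded 2,000 per well, rested 6 h at 37 C/5% CO2, then pin-dosed with compounds in DMSO for 18 h at 37 C; luciferase read by One-Glo luminescence after 30 min at room temperature.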

Assay [15] deals with Thyrotropin receptor (Homo sapiens) (UniProt P16473). Briefly: qHTS assay to identify small molecule agonists of the thyroid stimulating hormone receptor (TSHR) signaling pathway (AID 1224843; calls by dose curve; further: nearly all actives have a fitted effect of over 45% in size). The gist of the method:
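Cell line HEK293 with TSHR; density 800/well. Exposure 30 min RT. Readout HTRF cAMP (cAMP-d2/anti-cAMP-cryptate), 1 h RT before reading.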

The nature of assay [16]: qHTS assay to identify small molecule antagonists of the estrogen related receptor (ERR) signaling pathway from Tox21 library (AID 1224848). Further: nearly all actives have a fitted effect of over 50% in size. Put shortly: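 Screening used an ERR reporter line supplied by NTP, exposed for 18 h at 37 C to library compounds delivered in DMSO. Signal was luciferase luminescence developed with ONE-Glo at room temperature for 30 min.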
Assay [17] is described as follows: qHTS assay to identify small molecule agonists of the estrogen related receptor (ERR) signaling pathway from Tox21 library (AID 1224849; calls by dose curve; further: nearly all actives have a fitted effect of over 15% in size). As to conditions: ERR reporter cell line, ONE-Glo luciferase, 18 h. The gist of the method: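 ERR cells, 6 h pre-incubation 37 C/5% CO2; cpd in DMSO pinned; 18 h 37 C; ONE-Glo added, 30 min RT; luminescence read. Agonist mode, qHTS.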

Assay [18] can be described thus: qHTS RealTime-Glo MT Cell Viability Assay in HepG2 cells - 24 hour (AID 1224867). Further: nearly all actives have a fitted effect of over 50% in size. The gist of the method:
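Cells + NanoLuc/prosubstrate dispensed (600 cells/well) → 5 h at 37 C/5% CO2 → compounds in DMSO transferred → 40 h incubation at 37 C, luminescence read at 0, 8, 16, 24, 32, 40 h.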

Assay [19] can be described thus: qHTS assay to identify small molecule agonists of the constitutive androstane receptor (CAR) signaling pathway - cell viability counter screen (AID 1224836). Further: nearly all actives have a fitted effect of over 45% in size. The gist of the method: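 Double-stable HepG2 hepatoma cells (hCAR plus CYP2B6-2.2kb) are treated for 23 h at 37 C with test compounds in 15-point concentration series. PK11195 at 0.75 uM final is co-added. Cell viability is quantified by CellTiter-Fluor.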

A short description of assay [20]: qHTS assay to identify small molecule antagonists of the estrogen related receptor signaling pathway with the pleiotropic PPARgamma coactivator (PGC) from Tox21 10K library (AID 1224841; call rule not given here). Put shortly:
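PGC/ERR cell line, 2,000 cells/well; 6 h pre-incubation 37 C/5% CO2; compounds (DMSO) pinned in; 18 h, 37 C; One-Glo, 30 min RT; luminescence.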
On the % scale 0 is the no-effect control and ±100 the full control effect.

Chain of Luciferin 4-monooxygenase (Photinus pyralis) (P08659 whole entry, looked up): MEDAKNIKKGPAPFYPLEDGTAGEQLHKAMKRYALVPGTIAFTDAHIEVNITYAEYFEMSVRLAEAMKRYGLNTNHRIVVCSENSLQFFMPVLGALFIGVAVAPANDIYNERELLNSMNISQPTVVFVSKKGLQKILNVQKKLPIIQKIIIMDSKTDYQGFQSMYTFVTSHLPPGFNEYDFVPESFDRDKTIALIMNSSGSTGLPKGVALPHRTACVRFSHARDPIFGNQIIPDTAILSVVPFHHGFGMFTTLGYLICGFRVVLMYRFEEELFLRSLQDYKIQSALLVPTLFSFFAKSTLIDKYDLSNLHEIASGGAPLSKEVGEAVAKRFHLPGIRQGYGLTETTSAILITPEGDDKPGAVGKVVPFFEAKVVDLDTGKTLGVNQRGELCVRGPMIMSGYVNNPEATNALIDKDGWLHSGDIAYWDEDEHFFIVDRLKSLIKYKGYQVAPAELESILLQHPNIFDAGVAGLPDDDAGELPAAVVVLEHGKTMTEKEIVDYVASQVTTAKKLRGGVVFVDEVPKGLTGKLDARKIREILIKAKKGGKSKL
Chain of Thyrotropin receptor (Homo sapiens) (P16473 whole entry, looked up): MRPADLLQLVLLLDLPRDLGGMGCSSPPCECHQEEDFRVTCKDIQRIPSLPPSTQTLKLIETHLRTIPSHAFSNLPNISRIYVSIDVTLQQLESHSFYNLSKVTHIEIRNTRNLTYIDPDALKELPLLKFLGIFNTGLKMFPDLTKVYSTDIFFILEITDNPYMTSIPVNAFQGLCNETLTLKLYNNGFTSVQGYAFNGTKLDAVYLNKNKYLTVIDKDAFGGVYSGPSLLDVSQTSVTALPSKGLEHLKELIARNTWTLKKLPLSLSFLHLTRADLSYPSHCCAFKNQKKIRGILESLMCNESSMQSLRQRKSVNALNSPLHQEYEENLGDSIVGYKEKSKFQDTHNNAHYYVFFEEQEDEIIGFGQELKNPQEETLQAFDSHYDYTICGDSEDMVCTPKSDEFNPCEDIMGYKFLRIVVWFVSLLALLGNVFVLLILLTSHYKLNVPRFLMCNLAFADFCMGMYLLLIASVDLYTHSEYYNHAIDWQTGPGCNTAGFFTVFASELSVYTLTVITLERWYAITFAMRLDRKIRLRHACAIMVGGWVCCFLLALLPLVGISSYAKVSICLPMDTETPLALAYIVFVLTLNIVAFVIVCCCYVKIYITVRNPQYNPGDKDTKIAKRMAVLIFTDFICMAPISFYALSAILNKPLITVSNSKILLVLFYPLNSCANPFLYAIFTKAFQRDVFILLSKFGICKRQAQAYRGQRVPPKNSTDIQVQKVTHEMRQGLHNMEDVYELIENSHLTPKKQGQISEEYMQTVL
Chain of Nuclear receptor subfamily 1 group I member 3 (Homo sapiens) (Q14994 whole entry, looked up): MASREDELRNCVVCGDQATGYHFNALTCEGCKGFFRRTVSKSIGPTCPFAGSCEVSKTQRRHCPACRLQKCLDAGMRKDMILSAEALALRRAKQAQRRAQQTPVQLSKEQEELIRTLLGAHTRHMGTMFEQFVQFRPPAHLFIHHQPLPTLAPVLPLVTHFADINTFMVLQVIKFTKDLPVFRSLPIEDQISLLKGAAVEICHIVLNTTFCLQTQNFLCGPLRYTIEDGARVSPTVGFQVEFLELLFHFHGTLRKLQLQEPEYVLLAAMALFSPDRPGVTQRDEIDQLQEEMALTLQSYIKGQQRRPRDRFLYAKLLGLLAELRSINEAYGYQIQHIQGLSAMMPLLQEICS

In the case of `C[C@@H](O)[C@H](N)C(=O)O`, the activity change, negative = inhibition in [1] was 1.37% [at 23.6 µM]. Moreover, the values for the activity change, negative = cytotoxicity in assay [2], in [6] and in [9] were 9.9% [at 19 µM], -2.15% [at 15.8 µM] and -4.33% [at 31.6 µM], respectively. The activity, negative = inhibition in assay [3] is 17.3% [at 19 µM]. Moreover, the activation in [4] was -3.11% [at 19 µM]; in [8], -0.487% [at 15.8 µM]. Besides, in assay [5], the viability change, negative = cytotoxic is 0.388% [at 19 µM]. Further, the activation (H2AX phosphorylation) in assay [7] was 0.0265% [at 31.6 µM]. Besides, the results for the activity change, negative = cytotoxic in assay [10] and in [12] were 0.135% [at 15.8 µM] and -3.3% [at 15.8 µM], respectively. Moreover, the cytotoxicity in assay [11] was -4.33% [at 15.8 µM]. Moreover, the cytotoxicity increase in assay [13] was -7.08% [at 15.8 µM].
For the compound `CCCCCCCCCCCC(=O)OCC(C)OC(=O)CCCCC(=O)O` (stereo not drawn), the Potency entry in assay [1], in assay [2], in [3], in assay [4], in assay [5] and in [14] was “inactive” each time. The Potency entry in assay [15], in [6], in assay [7], in assay [9], in [16] and in [18] was “inactive” each time. The Potency entry in assay [10], in assay [11] and in assay [12] was “inactive” in each case. Moreover, the activity change, positive = activation in assay [17] (at 42.5 µM (top of the series)) was -2.88%.
Take `OCC(F)(F)F`: the Potency result in [19], in [2], in assay [4], in assay [5], in assay [20] and in [14] was “inactive” each time. In addition, the Potency entry in [15], in [6], in assay [7], in assay [8], in [16] and in assay [18] was “inactive” in each case. The Potency result in assay [10], in assay [11], in assay [12] and in assay [13] was “inactive” each time. Moreover, the activity change, positive = activation in [17] (at 92.4 µM (top of the series)) was -0.31%.
With `O=C1NC(=O)[C@@H]2CC=CC[C@H]12`, the Potency entry in assay [19], in assay [2], in assay [3], in assay [4], in assay [5] and in [15] was “inactive” in each case. In addition, the Potency result in assay [7], in assay [9], in [16], in assay [18], in assay [10] and in assay [11] was “inactive” each time. For the same compound, the Potency result in assay [12] and in assay [13] was “inactive” in each case. Further, the Potency in assay [6] was 19.5 µM (active). For the same compound, the activity change, positive = activation in [17] (at 92.4 µM (top of the series)) was -12.4%.
As to `COc1ccc2c(c1)c(CC(=O)OC/C=C(\C)CC/C=C(\C)CCC=C(C)C)c(C)n2C(=O)c1ccc(Cl)cc1`, the Potency result in [19], in assay [2], in assay [3], in assay [4], in assay [5] and in [20] was “inactive” in each case. The Potency entry in assay [14], in assay [6], in assay [7], in assay [9], in [10] and in [11] was “inactive” each time. Moreover, the Potency result in assay [12] and in assay [13] was “inactive” each time. Further, in assay [17] (at 42.5 µM (top of the series)), the activity change, positive = activation was -0.248%.
For `Nc1nc(-c2ccccc2)cs1`, the Potency in assay [1] is 31.6 µM (active). In addition, the Potency entry in [5], in assay [14], in [15], in assay [6], in assay [7] and in assay [8] was “inactive” throughout. Besides, the Potency entry in assay [9], in [18], in assay [10], in assay [11], in assay [12] and in assay [13] was “inactive” in each case. Further, the activity change, positive = activation in assay [17] (at 92.4 µM (top of the series)) was 41.7% (active).
Consider `Cc1c(F)c(N2CCNC(C)C2)cc2c1c(=O)c(C(=O)O)cn2C1CC1` (stereo not drawn), for which the Potency result in [19], in assay [2], in [3], in assay [4], in assay [5] and in [20] was “inactive” in each case. Also, the Potency entry in [14], in assay [15], in assay [6], in [7], in [8] and in assay [9] was “inactive” in each case. Further, the Potency entry in assay [18], in assay [10], in [11] and in assay [12] was “inactive” in each case. Further, the activity change, positive = activation in [17] (at 42.5 µM (top of the series)) is 9.53%.
